Cytotoxicity call data for 64 molecules are collected here from the antibiotic and cytotoxicity screens of Wong et al. (2023).

In all, about 39,000 compounds went through this assay and about 1,500 (3.8%) were called active. The list comes from a sample in which actives are over-represented; it also holds similar structures and randomly drawn compounds.

For this assay, the system named is HSkMC (human skeletal muscle cells). Nature of the assay: cytotoxicity call (relative viability < 0.9). As to conditions: 10 µM.
On to `C[C@@H]1CN([C@H](C)CO)C(=O)Cc2cc(NC(=O)c3ccncc3)ccc2O[C@H]1CN(C)Cc1ccc2c(c1)OCO2`, for which the cytotoxicity call was “inactive”.

Consider `C=CC[C@H](CC(=O)N(CCO)Cc1ccccc1)C(=O)N[C@H](COC(=O)[C@@H](CC=C)Cc1ccc(F)cc1)Cc1c[nH]c2ccccc12`, for which the cytotoxicity call is “inactive”.

`CC=Cc1ccc2n(c1=O)C[C@H]1[C@H](CO)[C@@H](C(=O)NC3CCC3)[C@@H]2N1S(=O)(=O)c1cn(C)cn1`: the cytotoxicity call was “inactive”. `CCC[C@@H](O)C#Cc1cnc2c(c1)C(=O)N([C@H](C)CO)C[C@H](C)[C@H](CN(C)C(=O)Nc1ccc(F)cc1)O2`: the cytotoxicity call is “inactive”.

For `O=C(C[C@H]1CC[C@@H]2[C@H](COC[C@H](O)CN2C(=O)Nc2ccc(Cl)c(Cl)c2)O1)NCc1ccc(Cl)c(Cl)c1`, the cytotoxicity call was “inactive”.

On to `Cc1noc(C)c1NC(=O)N(C)C[C@@H]1Oc2ccc(NS(=O)(=O)c3c(C)noc3C)cc2CC(=O)N([C@H](C)CO)C[C@H]1C`, for which the cytotoxicity call was “inactive”. With `C[C@@H]1CCCCO[C@@H](CN(C)S(=O)(=O)c2cn(C)cn2)[C@H](C)CN([C@@H](C)CO)C(=O)c2cc(NC(=O)CCCN(C)C)ccc2O1` the entry was “inactive”; with `O=C(C[C@H]1C[C@H]2c3cc(NC(=O)c4ccc5c(c4)OCO5)ccc3O[C@H]2[C@H](CO)O1)NCc1ccc(Oc2ccccc2)cc1`, “active”; with `COc1ccc(NC(=O)Nc2ccc3c(c2)C(=O)N([C@H](C)CO)C[C@H](C)[C@@H](CN(C)Cc2ccc(Oc4ccccc4)cc2)O3)cc1`, “inactive”. On to `COc1ccc(NC(=O)N(C)C[C@H]2OCCCC[C@@H](C)Oc3ccc(NC(=O)NC(C)C)cc3C(=O)N([C@H](C)CO)C[C@@H]2C)cc1`, for which the cytotoxicity call is “inactive”.

As to `C[C@@H]1CCCCO[C@H](CN(C)C(=O)Nc2cccc3ccccc23)[C@@H](C)CN([C@@H](C)CO)C(=O)c2cc(NS(=O)(=O)c3cn(C)cn3)ccc2O1`, the cytotoxicity call was “inactive”. `COc1ccccc1C#Cc1ccc2c(c1)O[C@H](CN(C)Cc1cncnc1)[C@@H](C)CN([C@@H](C)CO)S2(=O)=O`: the cytotoxicity call is “inactive”. In the case of `COc1ccccc1C#Cc1ccc2c(c1)O[C@H](CN(C)Cc1ccncc1)[C@@H](C)CN([C@@H](C)CO)S2(=O)=O`, the cytotoxicity call was “active”. With `O=C(C[C@H]1CC[C@H]2[C@@H](COC[C@H](O)CN2C(=O)Nc2cccc(F)c2)O1)NCCCN1CCOCC1` the entry was “inactive”; with `CN(C)c1ccc2nc3ccc(N(C)C)cc3[s+]c2c1.O.[Cl-]`, “active”. On to `COC(=O)C1=CC(CCCO)=C[C@@H](c2cccs2)N(Cc2cccc(OC(F)(F)F)c2)C=C1C(=O)OC`, for which the cytotoxicity call was “inactive”.

For `C[C@H](CO)N1C[C@H](C)[C@H](CN(C)S(C)(=O)=O)Oc2ccc(NC(=O)Nc3ccc4c(c3)OCO4)cc2CC1=O`, the cytotoxicity call is “inactive”. Take `C[C@@H]1CCCCO[C@@H](CN(C)C(=O)Nc2cccc3ccccc23)[C@H](C)CN([C@@H](C)CO)C(=O)c2cc(NC(=O)Nc3cccc4ccccc34)ccc2O1`: the cytotoxicity call is “active”. On to `C[C@@H]1CCCCO[C@@H](CN(C)C(=O)NC2CCCCC2)[C@H](C)CN([C@H](C)CO)C(=O)c2cc(NC(=O)Cc3ccccc3)ccc2O1`, for which the cytotoxicity call is “inactive”. With `C[C@@H]1CCCCO[C@H](CN(C)C(=O)c2ccncc2)[C@H](C)CN([C@@H](C)CO)C(=O)c2cc(NC(=O)C3CCCCC3)ccc2O1` the entry was “inactive”.

Take `C[C@@H]1CN([C@H](C)CO)C(=O)c2cc(NC(=O)C3CCCCC3)ccc2O[C@@H](C)CCCCO[C@@H]1CN(C)C(=O)Nc1cccc2ccccc12`: the cytotoxicity call was “active”. The same measure for `O=C(C[C@@H]1C[C@H]2c3cc(NS(=O)(=O)c4ccc(F)cc4)ccc3O[C@H]2[C@H](CO)O1)NCc1ccccn1`: “inactive”.

On to `C[C@@H]1CN([C@@H](C)CO)C(=O)c2cc(NC(=O)Nc3ccccc3)ccc2O[C@@H](C)CCCCO[C@H]1CN(C)S(=O)(=O)c1ccccc1F`, for which the cytotoxicity call is “inactive”.

On to `Cc1ccc(S(=O)(=O)Nc2ccc3c(c2)C(=O)N([C@@H](C)CO)C[C@@H](C)[C@H](CN(C)Cc2ccc(Cl)c(Cl)c2)O3)cc1`, for which the cytotoxicity call is “inactive”. With `COCC#Cc1ccc2c(c1)O[C@@H](CN(C)Cc1ccc3c(c1)OCO3)[C@H](C)CN([C@@H](C)CO)S2(=O)=O` the entry was “inactive”; with `C[C@@H]1CN([C@H](C)CO)S(=O)(=O)c2ccc(C#Cc3ccc(F)cc3)cc2O[C@H]1CN(C)C(=O)CN(C)C`, “inactive”. With `C=CCC[C@H](Cc1ccc(F)cc1)C(=O)OC[C@H](Cc1c[nH]c2ccccc12)NC(=O)[C@H](CC=C)CC(=O)N(CCO)Cc1ccccc1` the entry was “inactive”; with `COc1ccc([Si](C)(C)[C@@H]2[C@@H](CC(=O)N3Cc4ccccc4C[C@H]3CO)O[C@]3(C(=O)N(C)c4c(Br)cc(C)cc43)[C@H]2C)cc1`, “active”; with `COc1ccc(S(=O)(=O)Nc2ccc3c(c2)C(=O)N([C@@H](C)CO)C[C@@H](C)[C@H](CN(C)S(C)(=O)=O)O3)cc1`, “inactive”. As for `C[C@H](CO)N1C[C@H](C)[C@@H](CN(C)Cc2ccc3c(c2)OCO3)Oc2c(NC(=O)Nc3ccc(C(F)(F)F)cc3)cccc2C1=O`, the cytotoxicity call is “active”.

For `Cc1noc(C)c1S(=O)(=O)Nc1cccc2c1O[C@@H](CN(C)CC1CC1)[C@@H](C)CN([C@@H](C)CO)C2=O`, the cytotoxicity call was “inactive”. As for `C[C@@H]1CN([C@@H](C)CO)C(=O)Cc2cc(NC(=O)Nc3ccc(C(F)(F)F)cc3)ccc2O[C@@H]1CN(C)C(=O)Nc1cccc2ccccc12`, the cytotoxicity call is “active”. As to `N[C@@H](CC(=O)Nc1ccc(Cl)cc1)C(=O)O`, the cytotoxicity call is “inactive”. With `COc1ccc(NC(=O)N(C)C[C@H]2Oc3ccc(NS(=O)(=O)c4c(C)noc4C)cc3CC(=O)N([C@H](C)CO)C[C@H]2C)cc1`, the cytotoxicity call is “inactive”. On to `CCCNC(=O)N1C[C@@H](O)COC[C@H]2O[C@H](CC(=O)NCc3ccncn3)CC[C@@H]21`, for which the cytotoxicity call is “inactive”. As for `COCC#Cc1cnc2c(c1)C(=O)N([C@H](C)CO)C[C@H](C)[C@@H](CN(C)C(=O)Nc1ccccc1OC)O2`, the cytotoxicity call was “inactive”. The same measure for `C[C@@H]1CN([C@H](C)CO)C(=O)c2cc(NC(=O)Cc3cn(C)c4ccccc34)ccc2O[C@@H]1CN(C)Cc1ccc(C(=O)Nc2ccccc2N)cc1`: “inactive”; for `Cc1noc(C)c1S(=O)(=O)Nc1ccc2c(c1)C(=O)N([C@H](C)CO)C[C@H](C)[C@@H](CN(C)Cc1ccc(Oc3ccccc3)cc1)O2`: “inactive”. For `Cc1noc(C)c1S(=O)(=O)N(C)C[C@H]1Oc2ccc(NC(=O)Cn3cnnn3)cc2C(=O)N([C@@H](C)CO)C[C@H]1C`, the cytotoxicity call is “inactive”.

As to `Cc1ccc(S(=O)(=O)N(C)C[C@@H]2Oc3ccc(NC(=O)Nc4ccc(C(F)(F)F)cc4)cc3C(=O)N([C@@H](C)CO)C[C@@H]2C)cc1`, the cytotoxicity call was “inactive”.

Take `O=C1CN(S(=O)(=O)Cc2ccccc2)C[C@H]2[C@@H](c3ccc(C#Cc4ccc(F)cc4)cc3)[C@@H](CO)N12`: the cytotoxicity call is “inactive”. With `O=C(OC[C@H]1O[C@@H](OC(=O)c2cc(O)c(O)c(O)c2)[C@H](O)[C@@H](OC(=O)c2cc(O)c(O)c(O)c2)[C@@H]1O)c1cc(O)c(O)c(O)c1`, the cytotoxicity call was “inactive”. As for `C[C@@H]1CN([C@@H](C)CO[Si](C)(C)C(C)(C)C)C(=O)c2cc(NC(=O)Nc3ccccc3)ccc2O[C@@H](C)CCCCO[C@H]1CN(C)S(=O)(=O)c1ccc(F)cc1`, the cytotoxicity call is “inactive”. As to `C[C@H](CO)N1C[C@H](C)[C@H](CN(C)C(=O)Nc2ccc(F)cc2)OCCCC[C@H](C)Oc2ccc(NC(=O)Nc3ccc(F)cc3)cc2C1=O`, the cytotoxicity call is “inactive”.

`C/C=C/c1cccc(-c2nc(C(=O)NCc3ccccc3)cc3c2[C@H](CCO)N([S@@](=O)C(C)(C)C)C3)c1`: the cytotoxicity call was “inactive”. For the molecule `COc1ccc(CN(C)C[C@H]2OCCCC[C@@H](C)Oc3ccc(NS(=O)(=O)c4ccc(OC)cc4)cc3C(=O)N([C@@H](C)CO)C[C@@H]2C)cc1`, the cytotoxicity call was “inactive”. With `C[C@H]1CN([C@@H](C)CO)C(=O)Cc2cc(NC(=O)Nc3ccccc3)ccc2O[C@H]1CN(C)Cc1ccc(Oc2ccccc2)cc1` the entry was “active”. With `C[C@@H]1CN([C@@H](C)CO)C(=O)c2cc(NS(=O)(=O)c3ccc(F)cc3)ccc2O[C@@H]1CN(C)Cc1ccc(-c2ccccc2)cc1` the entry was “active”; with `C[C@H]1CN([C@@H](C)CO)C(=O)c2ccccc2-c2ccccc2CO[C@@H]1CN(C)C(=O)Nc1cccc(F)c1`, “inactive”. With `C[C@H]1CN([C@@H](C)CO)C(=O)c2cc(NC(=O)c3ccncc3)ccc2O[C@H]1CN(C)Cc1ccncc1` the entry was “inactive”; with `C[C@@H]1CN([C@H](C)CO)C(=O)CCCn2nncc2CO[C@H]1CN(C)Cc1cccc2c1OCCCO2`, “inactive”; with `COCC(=O)N1CC[C@]2(CC1)CN([C@@H](CO)c1c2c2ccc(cc2n1C)OC)C(=O)CN1CCOCC1`, “inactive”.

In the case of `C[C@@H]1CN([C@H](C)CO)C(=O)Cc2cc(NC(=O)Nc3ccccc3)ccc2O[C@@H]1CN(C)Cc1ccc(Cl)c(Cl)c1`, the cytotoxicity call is “active”.

As for `C[C@@H]1CN([C@H](C)CO)C(=O)c2cc(NC(=O)Nc3ccc(F)cc3)ccc2O[C@H]1CN(C)Cc1ccc(-c2ccccc2)cc1`, the cytotoxicity call was “active”.

Regarding `C[C@@H]1CN([C@H](C)CO)C(=O)c2cc(NC(=O)Nc3ccc(C(F)(F)F)cc3)ccc2O[C@@H](C)CCCCO[C@H]1CN(C)C(=O)c1ccccc1`, the cytotoxicity call was “active”.

`COc1ccc(CN(C)C[C@@H]2OCCCC[C@@H](C)Oc3ccc(NC(=O)Nc4ccc(C(F)(F)F)cc4)cc3C(=O)N([C@@H](C)CO)C[C@H]2C)cc1`: the cytotoxicity call was “active”.

Take `C[C@H](CO)N1C[C@H](C)[C@@H](CN(C)CC2CCCCC2)Oc2ccc(NC(=O)Nc3ccc(C(F)(F)F)cc3)cc2C1=O`: the cytotoxicity call was “inactive”. For `C=C1C(=O)OC2CC3(C)CCCC(C)C3=CC12` (centres undefined), the cytotoxicity call is “active”.

With `Cc1ccc(S(=O)(=O)Nc2ccc3c(c2)C(=O)N([C@@H](C)CO)C[C@@H](C)[C@H](CN(C)Cc2ccc(-c4ccccc4)cc2)O3)cc1`, the cytotoxicity call is “inactive”. Take `C[C@H](CO)N1C[C@H](C)[C@H](CN(C)C(=O)Nc2ccccc2)Oc2ncc(-c3cccc(C(F)(F)F)c3)cc2C1=O`: the cytotoxicity call was “inactive”. With `C[C@H]1CN([C@@H](C)CO)C(=O)c2cc(NC(=O)NC3CCCCC3)ccc2O[C@H]1CN(C)Cc1ccc(C(=O)Nc2ccccc2N)cc1` the entry was “inactive”.

Consider `COc1ccc(S(=O)(=O)Nc2ccc3c(c2)C(=O)N([C@@H](C)CO)C[C@H](C)[C@H](CN(C)C(=O)NC2CCCCC2)OCCCC[C@H](C)O3)cc1`, for which the cytotoxicity call is “inactive”.

In the case of `CCNc1cc(=N)n(CC)c2n[nH]c(N)c12`, the cytotoxicity call was “inactive”. The same measure for `Cc1noc(C)c1NC(=O)N(C)C[C@@H]1Oc2ccc(NC(=O)C3CC3)cc2CC(=O)N([C@@H](C)CO)C[C@@H]1C`: “inactive”.
